This note sets out measurements from PubChem BioAssay AID463173 (ICCB-Longwood Screening Facility, Harvard Medical School, 2010).

Screen size: about 52,000 compounds; about 4,300 (8.3%) were called active. The sample as a whole holds a higher share of actives than the screen did. A number with no mark means an inactive call. Cut-off read from the data, not from the text of the source: active = survival mostly below about 52% (no sharp cut-off); inactive = mostly above about 56%.

In this assay the test system is DeltatarO mutant. Nature of the assay: growth inhibition of S. aureus wild type versus tarO mutant, primary screen, teichoic acid synthesis inhibitors, RN4220, OD600 (AID 463173). To be noted: OD600, 18 h, active compounds read low, screened at 18.75 µg/mL (by protocol).
As to `COc1ccc(-n2c(=O)c3c4c(sc3n(CC(=O)N3CCCCC3C)c2=O)CCC4)c(OC)c1` (stereo not drawn), the survival is 87%.

Consider `COc1ccc(CNC(=O)Cn2c(=O)cc(-c3ccccc3)c3c(C)nn(C)c32)cc1`, for which the survival was 67%.

Turning to `N#C/C(=C\c1ccc(-c2ccc(C(=O)O)cc2)o1)C(=O)Nc1ccccc1C(=O)O`, the survival was 60%.

In the case of `CCC(=O)N1CCc2cc(Br)cc(S(=O)(=O)CCC(=O)Nc3ccc(C)c(F)c3)c21`, the survival is 86%.

`Cc1cccc(N2CCN(Cc3nnc(-c4ccccc4C)o3)CC2C)c1` (stereo not drawn): the survival was 33% (active).

On to `CCOC(=O)c1cc(S(=O)(=O)Nc2cc(C)c(Cl)cc2OC)[nH]n1`, for which the survival was 77%.

As for `Cc1ccc(-c2nc(CS(=O)CC(=O)NCc3ccccc3Cl)c(C)o2)cc1` (stereo not drawn), the survival is 54% (active).

As for `CCSc1nc2n(n1)C(c1ccc(C(=O)O)cc1)C(C(=O)Nc1ccccc1C)=C(C)N2` (stereo not drawn), the survival was 84%.

`COc1ccc(-c2nc3n(n2)C(c2cccc(C)c2)C(C(N)=O)=C(C)N3)cc1OC` (stereo not drawn): the survival is 93%.

As for `Cc1ccc(N2CC(NC(=O)CCc3ccccc3)CC2=O)cc1C` (stereo not drawn), the survival was 101%.

`COc1ccc(N2CCN(C(CNC(=O)C(=O)NCc3cccnc3)c3cccnc3)CC2)cc1` (stereo not drawn): the survival is 102%.

Consider `Cc1oc(-c2ccccc2F)nc1CS(=O)(=O)CC(=O)N1CCN(c2ccccc2)CC1`, for which the survival was 77%.

Turning to `CN1CCN(C(c2ccccc2Cl)c2sc3nc(-c4ccco4)nn3c2O)CC1` (stereo not drawn), the survival is 131%.

Consider `Cc1cccc(OCC(=O)Nc2cccc(OCc3cc(=O)n4cccc(C)c4n3)c2)c1`, for which the survival was 109%.

Take `Cc1ccc(S(=O)(=O)c2nc(-c3ccccc3)oc2SCC(=O)NC2CCCCC2)cc1`: the survival was 166%.

Take `COc1cc(OC)cc(-n2c(=O)c3ccccc3n(CC(=O)NCCc3ccc(OC)c(OC)c3)c2=O)c1`: the survival is 83%.

Turning to `Cc1ccc(S(=O)(=O)CCc2nnc(NC(=O)C3CCCN3C(=O)NC3CCCCC3)s2)cc1` (stereo not drawn), the survival is 72%.

In the case of `CCOc1ccc2c(c1)c(=O)c(S(=O)(=O)c1ccc(F)cc1)cn2CC(=O)Nc1ccccc1C`, the survival was 96%.

As for `Cc1cccc2sc(N(Cc3cccnc3)C(=O)CCOc3ccccc3)nc12`, the survival was 82%.

Regarding `CCOC(=O)c1nnn(C(CC)C(=O)Nc2ccc(F)cc2)c1C(=O)OCC` (stereo not drawn), the survival was 119%.

As to `Cc1ccc(C2Nc3ccccc3-n3c(-c4ccccc4)c4c(=O)n(C)c(=O)n(C)c4c32)o1` (stereo not drawn), the survival was 59%.

With `O=C(c1ccco1)N1CCN(Cc2cccc(Br)c2)CC1`, the survival was 95%.

For `COc1ccc(OC)c(NC(=O)CSC2=Nc3ccccc3C3=NC(CCC(=O)NCCc4ccccc4)C(=O)N23)c1` (stereo not drawn), the survival is 80%.

On to `COC(=O)c1sc2cccc(F)c2c1S(=O)(=O)N1CCN(c2ccc(F)cc2)CC1`, for which the survival was 81%.

As to `CCC(=O)N1c2ccc(S(=O)(=O)NCCc3ccccc3)cc2CC1C` (stereo not drawn), the survival is 77%.

As to `COC(=O)c1ccc2c(=O)n(CCCCCC(=O)N3CCN(c4ccc(Cl)cc4)CC3)c(=O)[nH]c2c1`, the survival was 116%.

Take `CC(C)OCCCNC(=O)C(=O)Nc1c2c(nn1-c1ccccc1)CS(=O)(=O)C2`: the survival is -5% (active).

Turning to `COc1ccc(C(=O)c2cn(Cc3ccc(F)cc3)c3c(F)cc(F)cc3c2=O)cc1`, the survival was 103%.

Regarding `COc1ccc(OC)c(NC(=O)c2ccccc2)c1`, the survival is 105%.

As for `CC(=O)Nc1ccc(S(=O)(=O)NCc2ccc(C(=O)NCc3ccc(Cl)cc3)cc2)cc1`, the survival was 68%.

With `Nc1nnc2c(n1)[nH]c1ccccc12`, the survival was 81%.

As to `CC(C)Cc1cc(C(=O)O)nc(=O)[nH]1`, the survival was 105%.

With `O=C(COc1ccc([N+](=O)[O-])cc1)N1CCC(c2nc3ccccc3s2)CC1`, the survival was 82%.

For the compound `CC(=O)Nc1cccc(NC(=O)Cn2cnc3c2c(=O)n(C)c(=O)n3C)c1`, the survival is 70%.

On to `COc1ccc(CCNC(=O)CCc2c(C)nc3cc(-c4ccc(Cl)cc4)nn3c2C)c(OC)c1`, for which the survival is 108%.

With `COC(=O)c1ccc(Cn2nnc3c(=O)[nH]c(C4CCCN(S(=O)(=O)c5ccccc5)C4)nc32)cc1` (stereo not drawn), the survival was 99%.

For `COc1ccc2c(c1)c1c(c(=O)n(-c3ccccc3C)c(=O)n1Cc1cccc(C(F)(F)F)c1)n2C`, the survival was 94%.

Take `CCOc1ccc(CC(=O)NCCc2csc3nc(-c4ccccc4F)nn23)cc1`: the survival is 91%.

For the compound `COc1ccc(CC(C(=O)O)c2ccccc2)cc1` (stereo not drawn), the survival was 65%.

Take `CCc1ccccc1NC(=O)CSc1nnc(-c2nonc2NC(C)=O)n1C`: the survival is 52%.

As to `CCn1cc(C(=O)NCC(C)C)c(=O)c2cc(F)c(N3CCN(C(=O)c4ccco4)CC3)cc21`, the survival is 76%.

For the compound `CCOc1ccc(C(=O)Nc2nnc(S(=O)(=O)Nc3ccccc3)s2)cc1`, the survival is 34% (active).

Take `CCCOc1cccc(C(=O)N(Cc2cc(OC)c(OC)c(OC)c2)C2CCS(=O)(=O)C2)c1` (stereo not drawn): the survival is 43% (active).

Turning to `CCc1ccc(OCC(=O)Nc2cc3oc4ccccc4c3cc2OC)c(Br)c1`, the survival was 123%.

With `COc1ccc(-n2nc3cc(C)c(NC(=O)c4ccc(C)cc4C)cc3n2)cc1Cl`, the survival is 83%.

Take `COc1cccc(NC(=O)N(Cc2c[nH]c3ccccc23)C2CCCCC2)c1`: the survival was 65%.

With `Fc1ccc(NCc2ccccc2-c2nnc(-c3ccccc3Cl)o2)cc1Cl`, the survival was 77%.

As to `Cc1[nH]c2ccccc2c1C(c1ccccc1)c1ccc(Cl)s1` (stereo not drawn), the survival was 0% (active).

For `CCCCN1CC(c2nc3ccccc3n2CCCCOc2cc(C)cc(C)c2)CC1=O` (stereo not drawn), the survival is 33% (active).

For the compound `COc1ccc(Cl)cc1NC(=O)c1ccc2c(c1)CCN2S(C)(=O)=O`, the survival was 81%.

As to `CCc1ccc(NC(=O)c2ccc3c(O)c(S(=O)(=O)c4ccc(Cl)cc4)c(=O)[nH]c3c2)cc1`, the survival was 75%.

As for `CCc1c(C)sc(NC(=O)c2cc(-c3ccc(OC)cc3)on2)c1C#N`, the survival is 50% (active).

Consider `CCc1ccc(OCc2nc(-c3ccc(OC)c(OC)c3)no2)c(Br)c1`, for which the survival was 33% (active).

Consider `COc1ccc(CCNc2oc(COc3cccc(C)c3)nc2C#N)cc1OC`, for which the survival was 95%.

Consider `Cc1nc2nc(NC(=O)c3ccc(C(C)(C)C)cc3)[nH]n2c(=O)c1Cl`, for which the survival was 98%.

In the case of `Cc1cc(=O)n(CC(=O)N2CCCc3ccccc32)c2c1c(C)nn2-c1cccc(F)c1`, the survival was 85%.

Regarding `CC(C)c1ccc(NS(=O)(=O)c2ccc3[nH]cc(C(=O)NC4CCCCC4)c(=O)c3c2)cc1`, the survival is 14% (active).

For `Cc1ccc(OCC(=O)Nc2nnc(SCc3cc(=O)n4cc(C)ccc4n3)s2)cc1`, the survival was 6% (active).

As to `O=C(NCc1cccs1)c1ccc(CSc2nc3ccncc3n2Cc2ccccc2)cc1`, the survival is 110%.

With `CN1C(C(=O)Nc2ccc(OC(F)(F)F)cc2)=CC(c2ccc3c(c2)OCO3)=NS1(=O)=O`, the survival is 80%.

On to `CC(C)NC(=O)C1CCN(C(=O)NCc2ccccc2)CC1`, for which the survival is 93%.

As to `CC(=O)Nc1ccccc1-c1nc2ccccc2n(CC(=O)Nc2cccc(C(F)(F)F)c2)c1=O`, the survival was 45% (active).

Regarding `Cc1cccc(NC(=O)C2CCCN(S(=O)(=O)c3c(C)noc3/C=C/N(C)C)C2)c1C` (stereo not drawn), the survival was 84%.
